Measurements reported in the supplement of paper PMC13380429.
Counter-ions that a name gives are not always drawn. A number with no mark means an inactive call.

System: Vero E6 infected with SARS-CoV-2
Experiment: inhibition of SARS-CoV-2 cytopathic effect; higher = more antiviral protection, active = above 15
Details: 48 h

| SMILES | inhibition of SARS-CoV-2 cytopathic effect (1 nM) | inhibition of SARS-CoV-2 cytopathic effect (8.33 nM) | inhibition of SARS-CoV-2 cytopathic effect (100 nM) | inhibition of SARS-CoV-2 cytopathic effect (833.33 nM) | inhibition of SARS-CoV-2 cytopathic effect (10000 nM) |
| --- | --- | --- | --- | --- | --- |
| N#Cc1ccc(-c2ccc(S(=O)(=O)Nc3cccc(N)n3)cc2)cc1 | 0.14% | 3.14% | -0.56% | 0.76% | 1.78% |
| COc1ccccc1CC(=N)N1C[C@@H]2C(=O)CCC(c3ccccc3)(c3ccccc3)[C@@H]2C1 | -0.54% | 2.21% | 1.93% | 3.76% | -2.17% |
| NS(=O)(=O)c1cc2c(cc1C(F)(F)F)NCNS2(=O)=O [hydroflumethiazide] | 0.67% | 2.12% | 1.79% | 0.37% | 0.46% |
| NS(=O)(=O)Cc1noc2ccccc12 [zonisamide] | -1.19% | -3.86% | -0.76% | 0.73% | -2.23% |
| N=c1ccn2c(n1)O[C@H]1[C@H](O)[C@@H](CO)O[C@H]12 [Cyclocytidine HCl] | 1.24% | 1% | 0% | -0.83% | -4.27% |
| COc1cccc2cc(-c3nc([C@H]4CC[C@H](C(=O)O)CC4)n4ncnc(N)c34)[nH]c12 | 0.22% | 2.25% | 4.58% | -0.9% | -2.61% |
| CCC(=O)NC[C@@H]1C[C@H]1c1cccc2c1CCO2 [tasimelteon] | -0.84% | 1.68% | -0.1% | 0.64% | -1.54% |
| COc1cc(C=O)ccc1O [vanillin] | 1.74% | 0.89% | 1.04% | -1.54% | -2.8% |
| O=C(O)P(=O)(O)O [foscarnet] | 3.44% | 3.89% | 2.56% | 0.33% | 0.71% |
| NS(=O)(=O)c1ccc(-n2nc(C(F)(F)F)cc2-c2ccc(Cl)cc2)cc1 | 1.27% | 3.82% | -2.22% | -0.43% | -0.38% |
| Cc1oc(-c2ccccc2)nc1CCC(=O)c1ccc(CC2SC(=O)NC2=O)cc1 (stereo not given) [darglitazone] | 2.44% | 3.08% | -5.6% | -5.76% | -1.67% |
| CC(C)C[C@H](NC(=O)[C@@H]1CCCN1)C(=O)NCC(N)=O [prolylleucylglycinamide] | 0.63% | 2.46% | 1.44% | 0.51% | 1.22% |
| O=C(NCc1ccncc1)C12CC3CC(C1)CC(c1ccc(Cl)cc1)(C3)C2 | 2.05% | -4% | -2.61% | -2.22% | -5.2% |
| Nc1nc(=O)n([C@@H]2O[C@H](CO)[C@@H](O)[C@@H]2F)cc1I [fiacitabine] | -1.38% | -1.55% | 2.03% | -1.22% | -0.56% |
| NS(=O)(=O)c1ccc2c(c1)C1C=CCC1C(c1ccc(Br)cc1)N2 (stereo not given) | -1.04% | 1.37% | -1.73% | -1.33% | -0.61% |
| C[C@H]1CCc2c(cc(Br)c(F)c2Br)N1C=O | -0.42% | -1.13% | -1.55% | -0.53% | -1.25% |
| Oc1ccc2c(c1)CC[C@H](c1ccccc1)[C@@H]2c1ccc(OCCN2CCCC2)cc1 [lasofoxifene] | -1.63% | 4.35% | 0.8% | -0.28% | 49.6% (active) |
| O=C1CN(/N=C/c2ccc([N+](=O)[O-])o2)C(=O)N1 [nitrofurantoin] | -0.06% | -0.32% | 0.43% | 0.55% | 1.5% |
| CCN(c1ccccc1)c1cc(=NC)n(C)c(C)n1 | -6.18% | -5.43% | -5.42% | -2.51% | -0.53% |
| C[n+]1cc2c3c(ccc2c2ccc4cc5c(cc4c21)OCO5)OCO3 [sanguinarium-chloride] | 0.27% | 0.22% | -1.52% | 2.52% | -25.4% |
| COc1ccc(CC2NCCc3cc(OC)c(OC)cc32)cc1OC (stereo not given) [tetrahydropapaverine] | 1.62% | 0.89% | -0.93% | -3.46% | -3.09% |
| Cc1cc(Nc2ncnc3ccc(NC4=NC(C)(C)CO4)cc23)ccc1Oc1ccn2ncnc2c1 [tucatinib] | -2.37% | 0.54% | -5.16% | -3.64% | -12.7% |

| SMILES | inhibition of SARS-CoV-2 cytopathic effect (1 nM) | inhibition of SARS-CoV-2 cytopathic effect (8.33 nM) | inhibition of SARS-CoV-2 cytopathic effect (100 nM) | inhibition of SARS-CoV-2 cytopathic effect (833.33 nM) | inhibition of SARS-CoV-2 cytopathic effect (10000 nM) |
| --- | --- | --- | --- | --- | --- |
| Cc1noc2c1-c1ccccc1C(c1ccc(Cl)cc1)=N[C@H]2CC(N)=O | -3.02% | 0.61% | -3.13% | 0.14% | -11.1% |
| CC(C)c1cc2c(cc1S(=O)(=O)O)[C@@]1(C)CCC[C@@](C)(C(=O)O)[C@@H]1CC2 [ecabet] | -2.02% | 0% | -1.76% | 0.14% | -0.11% |
| c1ccc(COCCCc2c[nH]cn2)cc1 [proxyfan] | -1.62% | -1.11% | -0.96% | 0.04% | -3.35% |
| c1cc(-c2sc(-c3ccncc3)c(-c3ccncc3)c2-c2ccncc2)ccn1 | -1.78% | -0.14% | -3.51% | -4.39% | -5.36% |
| CC(C)(N)CC12CC3CC(CC(C3)C1)C2 [somantadine] | -2.05% | -1.35% | -0.66% | -1.44% | -6.1% |
| CCCCCCCC/C=C\CCCCCCCC(N)=O [oleamide] | -2.29% | -1.34% | -3.82% | 0.76% | 0.18% |
| CCCC(O)C(CC)CO (stereo not given) [2-ethyl-1,3-hexanediol] | 4.92% | 0.49% | 1.14% | 0.52% | 0.65% |
| COc1ccc(C(=O)NCc2cccnc2)cc1C(=O)NCc1cccnc1 [picotamide] | -0.44% | 2.62% | 0.96% | 0.22% | -1.62% |
| CN(C)CCOc1ccc(/C(=C(/CCCl)c2ccccc2)c2ccccc2)cc1 [toremifene] | 1.37% | 1.85% | 1.34% | 2.22% | 23.7% (active) |
| CN1C2CCCC1CC(NC(=O)c1nn(C)c3ccccc13)C2 (stereo not given) [granisetron] | 3.53% | 4.21% | -1.14% | -2.63% | -4.21% |
| COc1ccc(-c2oc3c(CC=C(C)C)c(O[C@@H]4O[C@H](CO)[C@@H](O)[C@H](O)[C@H]4O)cc(O)c3c(=O)c2O[C@@H]2O[C@@H](C)[C@H](O)[C@@H](O)[C@H]2O)cc1 [icariin] | 4.38% | 3.84% | 1.25% | -0.92% | -4.04% |
| COC(=O)/C=C/C(=O)OCCN1C(=O)CCC1=O [diroximel-fumarate] | -3.18% | -0.95% | -3.4% | -1.82% | 11.3% |
| COc1cccc(C2(O)CCCCC2CN(C)C)c1 (stereo not given) | 3.29% | 6.35% | 2.41% | -2.01% | -5.31% |
| CN1CC(=O)NC1=N [creatinine] | 1.26% | 1.05% | -2.37% | 1.18% | -1.05% |
| NP(N)(=O)NC(=O)c1ccc(F)cc1 [flurofamide] | 3.53% | -1.42% | -1.3% | 0.9% | 5.62% |
| O=c1[nH]c2ccccc2n1C1CCN(CCCC(c2ccc(F)cc2)c2ccc(F)cc2)CC1 [pimozide] | 0.44% | 1.6% | 0.1% | -0.58% | -5.7% |
| Cc1cc(Nc2nc(N[C@@H](C)c3ccc(F)cc3)c(C#N)cc2F)n[nH]1 | 0.59% | 0.82% | -1.14% | -3.33% | -13% |
| CN1CCN(c2cc3c(cc2F)c(=O)c(C(=O)O)cn3-c2ccc(F)cc2)CC1 [difloxacin] | -1.68% | 2.12% | 0.47% | 0.94% | 1.41% |
| CNCC(O)c1ccc(OC(=O)C(C)(C)C)c(OC(=O)C(C)(C)C)c1 (stereo not given) [dipivefrine] | 0.87% | 3.76% | 1.77% | 1.42% | 0.56% |
| CN[C@@H]1[C@@H](O)[C@@H](O[C@@H]2[C@@H](O)[C@H](O[C@H]3O[C@H](CN)[C@@H](O)[C@H](O)[C@H]3O)[C@@H](N)C[C@H]2NC(=O)[C@@H](O)CN)OC[C@]1(C)O [isepamicin] | -2.06% | 1% | 3.72% | -1.29% | -1.06% |
| O=c1ccn([C@@H]2O[C@H](CO)[C@@H](O)[C@H]2O)c(=O)[nH]1 [uridine] | 0.24% | 0.14% | 0.2% | -1.16% | 2.27% |
